CHRM1 antagonist: human M1 muscarinic receptor antagonists, primary screen, CHO-K1 cells, Fluo-8 calcium fluorescence, 1536-well. inhibition, % at 3 µM. 360,000 tested, 1.3% active. Muscarinic acetylcholine receptor M1 (Homo sapiens), P11229. CHO-K1 hM1, ACh EC80 antagonist;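 active = percent inhibition above its own plate's cutoff, namely the mean of that plate's compound wells plus 3 SD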;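 also: peak over basal fluorescence ratio during 140 s after agonist addition; 0% = ACh EC80 plus DMSO and 100% = DMSO alone without agonist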
Target sequence (P11229 whole entry, looked up): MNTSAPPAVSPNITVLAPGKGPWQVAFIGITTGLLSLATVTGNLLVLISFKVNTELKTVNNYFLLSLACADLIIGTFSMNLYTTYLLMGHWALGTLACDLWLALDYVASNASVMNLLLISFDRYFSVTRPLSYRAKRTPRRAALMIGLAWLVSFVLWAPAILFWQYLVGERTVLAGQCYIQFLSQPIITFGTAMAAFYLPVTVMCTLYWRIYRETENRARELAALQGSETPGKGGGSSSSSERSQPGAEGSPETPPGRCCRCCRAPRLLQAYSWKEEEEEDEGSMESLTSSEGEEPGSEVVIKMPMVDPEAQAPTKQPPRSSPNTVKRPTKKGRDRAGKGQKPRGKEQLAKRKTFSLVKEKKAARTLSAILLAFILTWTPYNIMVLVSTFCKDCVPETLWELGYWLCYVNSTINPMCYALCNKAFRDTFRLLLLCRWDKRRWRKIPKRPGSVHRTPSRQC
CHRM1 PAM: human M1 muscarinic receptor positive allosteric modulators, primary screen, CHO-K1 cells, Fluo-8 calcium fluorescence, 1536-well. AID 588819, 2011. activation, % at 3 µM. CHO-K1 hM1, ACh EC20; 0% = ACh EC20, 100% = maximal ACh. 360,000 tested, 0.088% active. Muscarinic acetylcholine receptor M1 (Homo sapiens), P11229; in the data active = activation above about 19%, passing the limit was not always enough
CHO-K1 Ca PAM: nonselective calcium activators in parental CHO-K1 cells, primary screen, counter-screen for M1 PAM project, cell-based, Fluo-8 calcium fluorescence, full deck, 1536-well; ATP EC20; 0% at ATP EC20, 100% at ATP max; activation, % at 3 µM; 360,000 tested, 0.02% active; AID 602247, 2012;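 active = activation above the run cutoff, the mean activation of all test compounds plus 3 SD, cut at about 40% in these data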;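 also: peak over basal fluorescence ratio in a 140 s read after ATP addition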
M1 ag: human M1 muscarinic receptor agonists, primary screen, Fluo-8 calcium fluorescence, CHO-K1 cells, HTS. Muscarinic acetylcholine receptor M1 (Homo sapiens), P11229. CHO-K1 hM1, agonist mode; 0% DMSO, 100% acetylcholine EC100. activation, % at 3 µM. 360,000 tested, 0.33% active. AID 588814, 2011;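 active = activation above the run's mean compound activation plus 3 SD, cut at about 16% in these data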;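 also: peak over basal fluorescence ratio within a 140 s kinetic read after compound addition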
M1 ag parental: counter-screen for M1 agonists: effect in parental CHO-K1 cells; Fluo-8 calcium fluorescence; scaled to maximal ATP response, vehicle zero; activation, % at 3 µM; 360,000 tested, 0.48% active; AID 602248, 2012; in the data active = activation above about 15%;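 also: untransfected CHO-K1 host cells lacking M1 receptor as counterscreen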
CHO-K1 Ca antag: counter-screen for M1 antagonists: effect in parental CHO-K1 cells | ATP-induced calcium, Fluo-8 fluorescence | inhibition, % at 3 µM | 360,000 tested, 0.6% active;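 active = inhibition above a per-plate cutoff, the plate's mean sample inhibition plus 3 SD, cut at about 24% in these data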;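 also: 0% = DMSO plus EC80 ATP and 100% = DMSO alone without ATP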
Active calls of the source: *. Most compounds without a hit are left out; they make up all but 2.3% or so of the library.

SMILES | CHRM1 antagonist | CHRM1 PAM | CHO-K1 Ca PAM | M1 ag | M1 ag parental | CHO-K1 Ca antag
COC(=O)C1(c2ccccc2)NC(c2cccs2)C2C(=O)N(C)C(=O)C21 (stereo unspecified) | 0 | 3 | 9 | -1 | 0 | -9
COc1ccccc1N(C)S(=O)(=O)c1ccc(C(=O)Nc2ccc(C(N)=O)cc2)cc1 | -1 | 2 | 8 | -2 | 2 | -10
CCOC(=O)C1=C(C)NC(C)=C(C(=O)OCC)C1C(=O)OCC(=O)NCc1ccccc1OC | -7 | 2 | 8 | -1 | 1 | -6
OCCC1CN(CC(c2ccccc2)c2ccccc2)CCN1C1CCCC1 (stereo unspecified) | 27* | -32 | 3 | -14 | 0 | 8
Cc1ccccc1C(=O)NC(=S)N(C)CCc1ccccn1 | 17 | -7 | -11 | -4 | 2 | -5
COC(=O)c1ccc(OC(=O)CCc2cc(OC)c(OC)c(OC)c2)cc1 | -4 | 10 | 16 | 0 | 16* | -15
Cc1cc(OCC(=O)Nc2ccncc2)ccc1Cl | 28 | -11 | -19 | 2 | 10 | 35*
O=C(CSc1nnc(SCc2ccccc2)s1)NNC(=S)Nc1ccccc1 | 11 | -7 | -16 | -2 | 0 | 29*
COC(=O)c1ccc(CNC(=O)c2cc(S(=O)(=O)NCc3ccccc3)ccc2C)cc1 | 0 | 0 | -11 | 1 | 3 | 24*
CCOc1ccc(S(=O)(=O)NCCC(=O)NCC(c2ccco2)N2CCCCC2)cc1 (stereo unspecified) | -11 | 12 | 15 | -6 | -1 | 0
CCN(Cc1nc2ccccc2c(=O)[nH]1)C(=O)c1cc2c(s1)CCCCC2 | -6 | 12 | 13 | -1 | 0 | -6
CCOc1ccc(NS(=O)(=O)c2ccc(NC(=S)NC(C)=O)cc2)cc1 | 7 | 1 | 21 | 34* | 22* | 3
Nc1ccc2c(c1)[nH]c(=O)c1cc(N)ccc12 | -6 | 3 | 9 | -3 | 0 | -7
Fc1ccc(NC(=S)N2CCCN(c3ccc(C(F)(F)F)cn3)CC2)c(F)c1 | 34* | -14 | -14 | 3 | 12 | 24*
O=C(O)CC(c1ccc(Br)cc1)N1Cc2ccccc2C1=O (stereo unspecified) | -6 | 11 | -11 | -4 | 0 | 2
O=C(c1cccc(S(=O)(=O)Nc2ccc(F)cc2)c1)N1CCOCC1 | -8 | 9 | 11 | 0 | 1 | -13
Cc1cc(C)c[n+](CC(=O)c2ccc(NC(=O)c3ccccc3)cc2)c1 | -5 | 6 | 7 | -5 | 0 | -13
O=C(c1cc(COc2cccc(C(F)(F)F)c2)on1)N1CCC(Oc2cccnc2)CC1 | 37* | -14 | -25 | 2 | 14 | 24*
CCN(CC)c1ccc2cc(C(=O)c3cccs3)c(=O)oc2c1 | 60* | -36 | -1 | 131* | 74* | 40*
O=C(COc1ccccc1Cl)c1ccc[nH]1 | 29* | -5 | 9 | -11 | 2 | 8
Cc1ccc(N(CC(=O)NCC2CCCO2)S(=O)(=O)c2ccccc2)c(C)c1 (stereo unspecified) | -20 | 24 | -10 | -1 | 0 | 8
CCCN(Cc1nnc(-c2ccccc2Cl)o1)C(=O)c1oc2ccccc2c1C | 4 | 1 | 7 | -3 | 2 | 1
CCCCCOC(=O)C1=C(C)Nc2ncnn2C1c1cccs1 (stereo unspecified) | 27* | -9 | 3 | -3 | 4 | 21
COCCNc1nc(Oc2cncc(Cl)c2)c2sccc2n1 | -18 | 1 | 13 | 5 | 2 | -14
O=C(CSc1ccncc1)Nc1ccc2ccccc2c1 | 0 | 9 | 9 | -6 | 4 | -6
O=CNc1cc(-c2ccccc2)cn2c(-c3ccc(F)c(Cl)c3)cnc12 | -9 | 4 | 18 | -3 | 1 | -16
C=CCn1c(-c2cc(-c3ccccc3)sc2N)n[nH]c1=S | 4 | 1 | -7 | -4 | 0 | -5

Screening results from PubChem.
